Reference: PubChem BioAssay AID449739 (Vanderbilt High Throughput Screening Facility, 2010)
About 4,200 (4.2%) of roughly 100,000 compounds were called active.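 The calls were made as follows: active = single-dose well whose peak fluorescence ratio is a statistical outlier from its plate by either plate-standardised score or position-corrected B-score; inactive = the rest.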 This excerpt belongs to a sample that is enriched for actives.

target: Voltage-dependent T-type calcium channel subunit alpha-1H (Homo sapiens) (UniProt O95180); assay: Cav3.2 calcium influx blockers – cell-based, Fluo-4 calcium fluorescence, FDSS, MLSMR library, primary screen (AID 449739); details: Cav3.2-expressing cells, at 10 µM, active compounds read low
Sequence (O95180 whole entry, looked up): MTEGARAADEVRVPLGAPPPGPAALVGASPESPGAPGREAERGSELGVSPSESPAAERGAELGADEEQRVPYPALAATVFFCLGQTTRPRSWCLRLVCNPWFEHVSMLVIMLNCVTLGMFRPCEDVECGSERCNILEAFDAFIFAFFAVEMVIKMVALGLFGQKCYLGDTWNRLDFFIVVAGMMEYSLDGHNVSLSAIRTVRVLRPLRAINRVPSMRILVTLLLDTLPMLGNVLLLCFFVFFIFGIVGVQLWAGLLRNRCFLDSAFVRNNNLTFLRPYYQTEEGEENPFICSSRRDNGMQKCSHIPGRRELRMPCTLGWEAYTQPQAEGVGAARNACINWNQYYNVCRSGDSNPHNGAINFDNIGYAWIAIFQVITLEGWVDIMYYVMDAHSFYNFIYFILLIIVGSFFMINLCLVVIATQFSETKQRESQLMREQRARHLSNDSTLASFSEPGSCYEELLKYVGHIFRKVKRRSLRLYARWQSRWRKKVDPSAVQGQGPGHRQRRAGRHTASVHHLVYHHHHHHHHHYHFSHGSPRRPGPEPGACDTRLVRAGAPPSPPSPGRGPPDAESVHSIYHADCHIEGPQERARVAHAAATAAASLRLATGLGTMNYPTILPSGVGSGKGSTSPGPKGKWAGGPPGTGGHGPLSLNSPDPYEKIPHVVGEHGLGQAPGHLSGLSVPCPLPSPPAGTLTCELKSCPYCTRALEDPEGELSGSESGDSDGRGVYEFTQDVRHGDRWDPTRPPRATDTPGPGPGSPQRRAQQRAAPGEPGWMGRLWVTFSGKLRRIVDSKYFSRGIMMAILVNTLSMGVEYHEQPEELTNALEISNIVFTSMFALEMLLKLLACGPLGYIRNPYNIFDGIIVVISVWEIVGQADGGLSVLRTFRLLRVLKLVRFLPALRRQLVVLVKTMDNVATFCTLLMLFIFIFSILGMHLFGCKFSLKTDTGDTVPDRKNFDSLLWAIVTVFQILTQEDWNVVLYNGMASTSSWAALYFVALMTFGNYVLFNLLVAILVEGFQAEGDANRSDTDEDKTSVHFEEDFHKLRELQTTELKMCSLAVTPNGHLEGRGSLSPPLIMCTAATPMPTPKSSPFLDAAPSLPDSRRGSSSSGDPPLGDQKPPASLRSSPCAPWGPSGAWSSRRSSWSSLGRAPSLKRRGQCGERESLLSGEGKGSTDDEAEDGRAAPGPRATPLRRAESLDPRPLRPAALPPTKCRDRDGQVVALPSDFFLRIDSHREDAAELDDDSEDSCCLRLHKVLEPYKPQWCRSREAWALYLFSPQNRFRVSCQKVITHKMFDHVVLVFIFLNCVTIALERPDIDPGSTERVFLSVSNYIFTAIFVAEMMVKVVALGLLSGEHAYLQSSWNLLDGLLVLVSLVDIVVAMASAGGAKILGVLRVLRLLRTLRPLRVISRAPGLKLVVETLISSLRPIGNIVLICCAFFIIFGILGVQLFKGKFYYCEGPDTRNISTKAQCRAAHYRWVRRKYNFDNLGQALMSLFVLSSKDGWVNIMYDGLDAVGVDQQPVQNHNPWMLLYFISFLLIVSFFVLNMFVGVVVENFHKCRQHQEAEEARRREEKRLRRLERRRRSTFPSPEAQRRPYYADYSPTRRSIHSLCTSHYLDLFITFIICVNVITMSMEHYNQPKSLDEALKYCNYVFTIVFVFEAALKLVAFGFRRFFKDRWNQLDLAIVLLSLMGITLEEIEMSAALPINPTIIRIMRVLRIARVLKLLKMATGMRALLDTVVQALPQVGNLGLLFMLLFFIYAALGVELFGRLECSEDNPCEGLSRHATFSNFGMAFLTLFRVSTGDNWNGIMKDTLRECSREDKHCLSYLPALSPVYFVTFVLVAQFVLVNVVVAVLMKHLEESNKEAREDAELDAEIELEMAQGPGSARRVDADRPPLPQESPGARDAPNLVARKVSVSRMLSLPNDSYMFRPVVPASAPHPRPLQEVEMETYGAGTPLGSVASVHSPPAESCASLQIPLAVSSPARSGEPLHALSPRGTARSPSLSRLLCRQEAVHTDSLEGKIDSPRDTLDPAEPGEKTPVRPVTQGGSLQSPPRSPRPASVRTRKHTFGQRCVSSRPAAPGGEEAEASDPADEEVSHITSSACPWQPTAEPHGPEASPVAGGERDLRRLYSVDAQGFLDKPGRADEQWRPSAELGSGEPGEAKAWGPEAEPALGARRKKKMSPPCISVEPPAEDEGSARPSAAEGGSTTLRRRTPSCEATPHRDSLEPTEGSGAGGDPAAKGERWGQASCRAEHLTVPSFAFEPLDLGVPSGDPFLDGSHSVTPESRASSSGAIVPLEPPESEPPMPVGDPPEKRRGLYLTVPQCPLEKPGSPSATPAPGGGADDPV

B-score, inactive:
O=C(O)CSCc1nc2ccccc2s1 1.19, CCC(=O)NC(=Nc1nc2ccccc2s1)NC(=O)CC -0.485, CCC1(CC)C(=O)C2=C3C1[C@H](C(=O)OC)C=C(C(=O)OC)C[C@H]3[C@H]1C(=O)N(Cc3ccccc3)C(=O)[C@H]1[C@H]2C (stereo partly drawn) 0.691, CC(C)(C)OC(=O)NCCCC1=CC2=CC(=O)C(C)(OC(=O)c3ccco3)C(=O)C2=CO1 (stereo not drawn) 0.291, COc1cccc(NC(=O)c2ccccc2SC)c1 0.424, C#CCOCCOCCOCCNc1nc(N2CCN(C(=O)[C@H](C(C)C)n3cc(CCO)nn3)CC2)nc(N2CCN(C(=O)[C@H]([C@@H](C)CC)n3cc(CCCN=C(N)N)nn3)CC2)n1 0.0921, CCNc1nc(N)nc(-c2cc(Cl)ccc2OC)n1 0.499, NC(=O)C1=C[C@@H](c2csc3ccccc23)C[C@@H](OCc2ccc(CO)cc2)O1 -0.0524, Cc1cc(C)cc(OCc2nnc(SCC(=O)Nc3ccccc3)o2)c1 0.346, Cn1c(=O)c2c(ncn2CC(=O)N2CCN(c3ccccc3)CC2)n(C)c1=O 0.538, CN1/C(=c2/s/c(=C3/C(=O)N(c4ccccc4)NC3=Nc3ccccc3)n(C)c2=O)C(C)(C)c2ccccc21 -2.19, NS(=O)(=O)c1cccnc1Nc1cccc(Cl)c1 -0.12, O=C(CSc1nc(C2CC2)nc2ccccc12)Nc1ccc2c(c1)OCCO2 0.0431, COc1ccc2c(c1)CCNC2Cc1ccc(OC)c(O)c1 (stereo not drawn) 0.0462, CCOc1ccc2nc(NCCNS(=O)(=O)c3ccccc3)c(C#N)cc2c1 0.364, NCCCC[C@@H]1NC(=O)[C@H](CCC(=O)O)NC(=O)c2cc([N+](=O)[O-])cc(I)c2NCC[C@@H](C(N)=O)NC1=O 0.612, O=[N+]([O-])c1ccc(NCCCN2CCOCC2)c(Cl)c1 0.715, C=CCn1c(-c2ccc(Cl)cc2)ccc(C#N)c1=O -1.56, CCOC(=O)c1ccccc1NC(=O)c1c(N)n(C)c(=O)[nH]c1=O 1.01, COc1ccc(Cl)cc1NC(=O)c1oc(C)nc1C -0.339, COc1cccc(C(=O)NNC(=O)c2ccccc2Br)c1 0.232, CC(=O)N1CCN(C(=O)Nc2cccc(C(F)(F)F)c2)CC1 0.454, CCOC(=O)c1ccc(NC(=O)c2nc[nH]c2C(=O)NCc2ccccc2)cc1 -0.706, O=C(CN1CCN(C(=O)c2ccco2)CC1)Nc1ccc2c(c1)OCO2 0.902, COC(=O)c1c(-c2cccs2)csc1NC(=O)CSc1ncnc2sc(C)c(C)c12 -0.978, COc1cc(OC)c2ccc(=O)oc2c1C(CCN1CCN(c2ccccc2)CC1)c1ccc2c(c1)OCO2 (stereo not drawn) -0.318, Cc1nn(C)c(Oc2ccccc2)c1CCNS(=O)(=O)c1ccc(F)cc1 -1.06, c1ccc(CSc2nnc(-c3ccco3)c(-c3ccco3)n2)cc1 0.232, CCOC(=O)CSC1=C(C#N)C(c2ccco2)C(C(=O)OCc2ccccc2)=C(C)N1 (stereo not drawn) -3.01, Cc1ccccc1NC(=S)Nc1cccc([N+](=O)[O-])c1 -0.107, COc1ccc(C(F)(F)F)cc1N/C=C\c1nnnn1-c1ccc(C)cc1 -3.02, O=C(NC1=NCCS1)[C@H](Cc1ccccc1)N1C(=O)c2ccccc2C1=O -0.0971, Cc1sc(NC(=S)NC(=O)c2cccs2)nc1-c1ccc(CC(C)C)cc1 -0.0675, CCCOc1ccc(NC(=O)C2CCCNC2=O)cc1 (stereo not drawn) -0.159, Cc1ccccc1N/N=C/c1ccc(N2CCOCC2)cc1 0.0508, COc1ccc(NC(=O)CC2COc3ccccc3O2)c(OC)c1 (stereo not drawn) -0.874, COc1ccc2c(c1)CC[C@@H]1[C@@H]2CC[C@]2(C)C(=O)CC[C@@H]12 -0.311, CC1=NN(C(=O)c2ccccc2Br)C(O)(c2cccnc2)C1 (stereo not drawn) 0.377, C/C=C(/C)C(=O)Nc1cccc(C2=NOC3(C2)C[C@@H](C(N)=O)N(C(=O)C2(C)CC2)C3)c1 (stereo partly drawn) -0.695, CCCn1c(C)cc(C(=O)COC(=O)c2c(C)nn(-c3ccccc3)c2C)c1C -3.42, CC(C)(C)Oc1ccccc1Nc1nc(NCCO)nc(N2CCCC2)n1 0.107, COc1cccc(-c2nnc(SCCOc3ccc4c(C)cc(=O)oc4c3)o2)c1 1.22, N#Cc1ccc(Oc2cc(C(F)(F)F)nc(-c3ccccn3)n2)cc1 -0.0658, C/C(=N\NS(=O)(=O)c1cccc([N+](=O)[O-])c1)c1cc2ccccc2o1 -0.824, CCOC(=O)CN1C(=O)C(=O)c2cc(C)ccc21 0.0584, O=C1C(=O)N(CCN2CCOCC2)C(c2ccccn2)/C1=C(/O)c1ccc(Cl)cc1 (stereo not drawn) -0.156

B-score, active:
Cc1ccnc(N2CCN(C(=O)CSc3nc4ccccc4nc3N3CCCCC3)CC2)c1 -7.43, CCCCOc1ccc(N(CC(=O)NCC2CCCO2)C(=O)CCC(=O)Nc2cc(C)ccn2)cc1 (stereo not drawn) -9.41, CC1=CC(C)(C)N(C(=O)CSc2nnc(-c3ccccc3)o2)c2ccc(C)cc21 -4.16, COc1cccc(/C=N/NC(=O)c2cccc([N+](=O)[O-])c2)c1OS(=O)(=O)c1ccc(C)cc1 -6.01, COc1cccc(Nc2nnc(SCC(=O)N3CC(C)OC(C)C3)s2)c1 (stereo not drawn) -4.05, O=C(Nc1cccc(NC(=O)N2CCN(c3ccccc3)CC2)c1)N1CCN(c2ccccc2)CC1 -6.86, O=C(CC(O)(C(F)(F)F)C(F)(F)F)Nc1ccc(Cl)c(Cl)c1 -6.32, CCOC(=O)Cc1csc(NC(=O)CSc2nc(C)cc(=O)[nH]2)n1 -5.95, O=C(N/N=C\c1cccc(Br)c1)c1ccccc1-n1cccc1 -6.5, COc1cc(Br)cc(/C=N/c2ncn[nH]2)c1O -3.11, COC(=O)CN(c1nc(C)c(Cl)c(OC)n1)S(=O)(=O)c1ccc(C)cc1 -3.54, CC(=O)c1nn(-c2cccc(Br)c2)cc1C(=O)c1cccc2ccccc12 -4.57
